Source: PubChem (The Scripps Research Institute Molecular Screening Center)
M1 ag parental – counter-screen for M1 agonists: effect in parental CHO-K1 cells; 0.48% of 360,000 active; Fluo-8 calcium fluorescence; scaled to maximal ATP response, vehicle zero; AID 602248; activation, % at 3 µM; in the data active = activation above about 15%;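 also: untransfected CHO-K1 host cells lacking M1 receptor as counterscreen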
CHRM1 agonist – agonists of human M1 muscarinic receptor. CHO-K1 hM1, Fluo-8 calcium fluorescence, agonist mode; 0% DMSO, 100% acetylcholine EC100. activation, % at 3 µM. 0.33% of 360,000 active;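 active = activation above the run's mean compound activation plus 3 SD, cut at about 16% in these data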;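 also: peak over basal fluorescence ratio within a 140 s kinetic read after compound addition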
Target sequence (P11229 whole entry, looked up): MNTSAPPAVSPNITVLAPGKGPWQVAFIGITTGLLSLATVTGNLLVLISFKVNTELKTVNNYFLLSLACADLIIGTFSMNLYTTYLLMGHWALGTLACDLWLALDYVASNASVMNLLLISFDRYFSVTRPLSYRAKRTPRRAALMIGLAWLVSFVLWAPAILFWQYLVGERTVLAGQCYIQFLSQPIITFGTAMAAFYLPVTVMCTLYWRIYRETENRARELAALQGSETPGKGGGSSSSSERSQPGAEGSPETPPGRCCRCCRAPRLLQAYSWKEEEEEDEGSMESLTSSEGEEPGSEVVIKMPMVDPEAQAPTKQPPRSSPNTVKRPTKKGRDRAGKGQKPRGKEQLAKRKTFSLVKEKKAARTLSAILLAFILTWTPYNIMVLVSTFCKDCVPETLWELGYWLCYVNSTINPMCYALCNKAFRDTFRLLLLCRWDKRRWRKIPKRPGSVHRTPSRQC
M1 antag – blocks human M1 muscarinic receptor; P11229; CHO-K1 hM1, Fluo-8 calcium fluorescence, ACh EC80 antagonist; inhibition, % at 3 µM; 1.3% of 360,000 active;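 active = percent inhibition above its own plate's cutoff, namely the mean of that plate's compound wells plus 3 SD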;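 also: peak over basal fluorescence ratio during 140 s after agonist addition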
CHO-K1 Ca antag – counter-screen for M1 antagonists: effect in parental CHO-K1 cells. ATP-induced calcium, Fluo-8 fluorescence. inhibition, % at 3 µM. 0.6% of 360,000 active. AID 602250;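 active = inhibition above a per-plate cutoff, the plate's mean sample inhibition plus 3 SD, cut at about 24% in these data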
CHRM1 PAM – potentiates human M1 receptor response to acetylcholine. CHO-K1 hM1, Fluo-8 calcium fluorescence, ACh EC20; 0% = ACh EC20, 100% = maximal ACh. activation, % at 3 µM. 0.088% of 360,000 active; in the data active = activation above about 19%, passing the limit was not always enough
M1 PAM parental – M1 PAM counterscreen hit in parental CHO-K1 cells | 0.02% of 360,000 active | AID 602247 | activation, % at 3 µM | ATP EC20, Fluo-8 calcium fluorescence; 0% at ATP EC20, 100% at ATP max;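 active = activation above the run cutoff, the mean activation of all test compounds plus 3 SD, cut at about 40% in these data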;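 also: peak over basal fluorescence ratio in a 140 s read after ATP addition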
Each line names hits and unclear results; the compound was inactive in the other large screens. Only some compounds are listed: those with a hit (about 2.3% of all), similar ones and a draw of the others.

Cc1cccc(C)c1-c1ccc(CN2C(CC(C)C)C(=O)N(Cc3cn(CCO)nn3)CCS2(=O)=O)cc1 (stereo not given)	M1 antag 29
CC1CCCCC12NC(=O)N(CC(=O)OCC(=O)Nc1ccc(F)cc1[N+](=O)[O-])C2=O (stereo not given)	M1 antag 29.0
COc1ccc(NC(=O)C2CCN(c3nc(-c4ccc(OC)cc4)no3)CC2)cc1	none
Cc1cc(C)n(-c2cccc3cccnc23)n1	none
CCOC(=O)C1(CCOc2ccccc2)CCN(Cc2cccc3nonc23)CC1	none
CC(C)(C)c1ccc(-n2ncc3c2CCCC3NC(=O)c2ccncc2)cc1 (stereo not given)	M1 antag 62
COc1cc(C(=O)N/C(=C\c2cn(S(=O)(=O)N(C)C)c3ccccc23)C(=O)N2CCCC2)cc(OC)c1OC	none
CCN(CC)c1ccc2cc(-c3nc4ccccc4[nH]3)c(=O)oc2c1	M1 ag parental 80, CHRM1 agonist 279, M1 antag 69
CC(C)c1ccc(CN2CCC(Oc3ccc(C(=O)N4CCCC4)cc3)CC2)cc1	M1 antag 81
CC(C)NC(=O)C(Sc1ccccc1)c1ccccc1 (stereo not given)	CHO-K1 Ca antag 24
O=C(CC[C@H]1O[C@@H](n2cnc3c(NC(=O)c4ccccc4)ncnc32)[C@H](O)[C@@H]1O)NCCc1cc2ccccc2[nH]1	CHO-K1 Ca antag 27
COc1ccc(CCNC(=O)C(=O)NCC2CCCN2S(=O)(=O)c2ccc(OC)cc2)cc1 (stereo not given)	M1 antag 27
CCOc1ccccc1C(=O)NC1CC2CCCC(C1)N2Cc1ccc(C)cc1 (stereo not given)	M1 antag 43
Cc1nn(CC(C)C)c2sc(C(=O)NC3CC(C)(C)NC(C)(C)C3)cc12	none
CC/C(CC(C)(C)c1ccccc1)=N\O	none
Cc1cc(C(=O)CSc2nncs2)c(C)n1-c1c(C)n(C)n(-c2ccccc2)c1=O	M1 antag 54.5
CCCCn1c(N)c(N(CCC(C)C)C(=O)COC(=O)Cc2ccc(Cl)cc2)c(=O)[nH]c1=O	none
CCCNCc1cc(Br)ccc1OCC(=O)NCCc1ccccc1	none
O=C(CN(C1CCCCC1)S(=O)(=O)c1ccc(Cl)cc1)N1CCOCC1	CHO-K1 Ca antag 27.1
CCC(C)NC(=O)c1c(N)n(/N=C/c2ccccn2)c2nc3ccccc3nc12 (stereo not given)	none
Cc1c(NC(=O)CN2C(=O)NC3(CCC(C)CC3)C2=O)c(=O)n(-c2ccccc2)n1C (stereo not given)	none
CN1CCC(OC(=O)c2ccccc2Cl)CC1	M1 antag 48
Cc1cc2nc3n(c2cc1C)CCCN3	M1 antag 34.3
CCOc1ccccc1NC(=S)N1CCN(c2cccc(OC)c2)CC1	M1 ag parental 17
C#CCOCCOCCOCCNc1nc(N2CCN(C(=O)[C@H](CCCCN)n3cc(CN)nn3)CC2)nc(N2CCN(C(=O)[C@H](CCC(=O)O)n3cc([C@@H](N)CCSC)nn3)CC2)n1	none
FC(F)(F)c1cccnc1Oc1ccc(C2=NCCS2)cc1	CHRM1 agonist 24
O=C1C(=Cc2cccn2-c2ccccc2)C(=O)c2ccccc21	M1 ag parental 15
O=C(COC(=O)c1ccc[n+]([O-])c1)Nc1ccc(Cl)cc1[N+](=O)[O-]	none
CN(C)S(=O)(=O)c1cccc(C(=O)Nc2ccccc2C(=O)NC2CC2)c1	none
COc1cc(C)c(Cl)cc1S(=O)(=O)NCCCN1CCOCC1	none
CCCCCCNc1c([N+](=O)[O-])c(=O)sc2ccccc12	M1 antag 42
Cc1cc(C)n(-c2ccccc2C#N)n1	CHO-K1 Ca antag 25
Cc1ccc([C@@H]2CC(=O)[C@@H]3CN(S(=O)(=O)c4ccc(C)cc4)[C@H](c4ccccc4F)C[C@@H]3N2S(=O)(=O)c2ccc(C)cc2)cc1	none
CN1C2=C(C(=O)CC(C)(C)C2)C(c2cccs2)C2=C1CC(C)(C)CC2=O	none
CC(=O)c1ccc(OCCCC(=O)NCCc2ccc(C(F)(F)F)cc2)cc1	none
CSc1nsc(SC)c1C(=O)OCC(F)(F)F	CHRM1 PAM 24
CCCCCCCCNC(=S)NCCN1CCCCC1	none
Cc1ccc(C)c(N(CC(=O)NCc2ccco2)C(=O)CCC(=O)Nc2nccs2)c1	none
O=C(NCCCN1CCC(Cc2ccccc2)CC1)C1CC(=O)N(C2CCCC2)C1 (stereo not given)	M1 antag 33
Cc1ccc(S(=O)(=O)Nc2ccc(O)c3ccccc23)c(C)c1	CHO-K1 Ca antag 26.9
O=C(CCC(=O)c1ccc(F)cc1)OCc1nnc(-c2ccc([N+](=O)[O-])cc2)o1	none
CCOC(=O)c1c(NC(=O)CSc2n[nH]c(-c3ccco3)n2)sc(C)c1C	CHO-K1 Ca antag 24
O=C(CN(C(=O)c1csnn1)c1ccc(Cl)cc1)NCCc1ccccc1	none
COc1ccc(Cc2nnc(SC(C)C(=O)Nc3ccc(F)cc3Cl)o2)cc1 (stereo not given)	none
Cc1cc(C)c(C)c(S(=O)(=O)NCc2cccnc2)c1C	none
Nc1nc2ccc(Cl)cc2cc1C(=O)NCc1ccc(Oc2ccccc2)cc1	CHO-K1 Ca antag 27.9 (no result: CHRM1 agonist, M1 antag, CHRM1 PAM)
CC(C)(C)Cc1c(-c2ccc(Cl)cc2)nc2ccc(Cl)cn12	M1 antag 28
O=C(c1cc(COc2ccc(F)cc2Cl)on1)N1CCN(C2CCCCC2)C(=O)C1	M1 ag parental 21, M1 antag 28
CC(=O)NC(c1ccccc1)c1nc(-c2cccc(C(F)(F)F)c2)cs1 (stereo not given)	CHO-K1 Ca antag 29
CCOc1ccc(CN2CCN(S(=O)(=O)c3ccc(NC(C)=O)cc3)CC2)cc1	M1 ag parental 22
CC(C)CNC(=O)C1c2ccccc2Oc2ccccc21	none
CCC1CCCCN1CCCNC(=O)c1ccc2c(c1)N(Cc1ccc(F)cc1)C(=O)c1ccccc1S2=O (stereo not given)	M1 antag 71
COCc1ccc(C(=O)N(C)C2CCCN(Cc3ccccc3F)C2)o1 (stereo not given)	M1 antag 90
CCN(CC)C(=O)C1=C(C)N(Cc2ccc(F)cc2)C(=O)C(CC(=O)NCC2CCCCC2)C1 (stereo not given)	none
c1ccc(CN2CCCC3(CCCN(Cc4nc(COc5ccccc5)no4)C3)C2)cc1 (stereo not given)	M1 antag 60
O=C(NC(=S)NNC(=O)c1ccc(Cl)cc1Cl)c1cccnc1	none
NC(=O)CC(NC(=O)Cc1ccc(Cl)cc1)c1ccc(NC2CCN(Cc3ccccc3)CC2)c([N+](=O)[O-])c1 (stereo not given)	none
O=c1oc2ccc3ccccc3c2cc1-c1nnc(-c2ccccc2)o1	none
Cc1ccc(C2=NS(=O)(=O)N(C)C(C(=O)Nc3ccc(F)cc3F)=C2)cc1	M1 antag 34.2
CN1CCC(OC(=O)c2ccco2)CC1	none
